Data on 18 compounds can be found in PubChem BioAssay (NCATS).

The target in assay [1] is Aldehyde dehydrogenase, mitochondrial (Homo sapiens) (UniProt P05091). The experiment in a line: qHTS for Inhibitors of the Aldehyde Dehydrogenase Family (ALDH2) Primary screen (AID 2061308). Note: nearly all actives have a fitted effect of over 55% in size.
The target of assay [2] is Retinaldehyde dehydrogenase 3 (Homo sapiens) (UniProt P47895). Description: qHTS for Inhibitors of the Aldehyde Dehydrogenase Family (ALDH1A3) Primary screen (AID 2061315). (In general: In qHTS, concentration-response curves come from the screen itself.)
Assay [3] has the same target. The experiment in a line: qHTS for Inhibitors of the Aldehyde Dehydrogenase Family (ALDH1A3) Validation screen (AID 2061312). Note: nearly all actives have a fitted effect of over 45% in size.

Records with an inconclusive call do not appear. Calls of active or inactive are those of the source. Calls come from the whole dose curve; as a rule, active = well fitted curve in the direction sought with a large enough effect; inconclusive = small, poorly fitted or top-dose-only effect, or another doubt; inactive = no such curve, though single readings can be large; an effect the other way counts as inactive or inconclusive.

For the compound `CC(=O)O[C@H]1C(=O)[C@]2(C)C(O)C[C@H]3OC[C@@]3(OC(C)=O)[C@H]2[C@H](OC(=O)c2ccccc2)[C@]2(O)C[C@H](O)C(C)=C1C2(C)C` (some centres not stated), the Potency entry in assay [1] and in assay [2] was “inactive” in each case.
With `COC1CC(O[C@H]2CC[C@]3(C)C4CC[C@]5(C)[C@@H](C6=CC(=O)OC6)[C@@H](OC(C)=O)C[C@]5(O)C4CC[C@@H]3C2)OC(C)C1O` (some centres not stated), the Potency entry in assay [1] was “inactive”.
As for `Cc1c(P(=S)(c2ccccc2)c2ccccc2)c2ccccc2n1C`, the Potency entry in assay [1] and in assay [2] was “inactive” in each case.
Consider `C[C@@H](CN1CCC2(CC1)C(=O)NCN2c1cccc(F)c1)NC(=O)c1ccc(Br)cc1`, for which the Potency result in assay [1], in assay [3] and in assay [2] was “inactive” in each case.
For `COc1ccc2[nH]c(-c3ccccc3)c(CCN(C)C)c2c1`, the Potency entry in assay [1], in assay [3] and in assay [2] was “inactive” in each case.
As for `Cn1c(-c2ccccc2)c(P(=S)(c2ccccc2)c2ccccc2)c2ccccc21`, the Potency result in assay [1] and in assay [2] was “inactive” throughout.
Turning to `C[C@@H]1O[C@@H](OC2CCC3(C=O)C(CCC4C3CCC3(C)C(C5=CC(=O)OC5)C(O)CC43O)C2)[C@H](O)[C@H](O)[C@H]1O[C@@H]1O[C@H](CO)[C@@H](O)[C@H](O)[C@H]1O` (some centres not stated), in assay [1], the Potency entry was “inactive”.
Take `NC(=O)c1ncn2c1CN=C(c1ccccc1Br)c1cc(F)ccc1-2`: the Potency entry in assay [1], in assay [3] and in assay [2] was “inactive” in each case.
`COC1CC(O[C@H]2CC[C@@]3(C)C(CCC4C3CC[C@]3(C)C(C5=CC(=O)OC5)CCC43O)C2)OC(C)C1OC1OC(COC2OC(CO)C(O)C(O)C2O)C(O)C(O)C1O` (some centres not stated): the Potency result in assay [1] and in assay [2] was “inactive” throughout.
Turning to `C[C@@H]1CCC/C=C/[C@H]2C[C@@H](O)C[C@@H]2[C@@H](O)/C=C/C(=O)O1`, the Potency result in assay [1] and in assay [2] was “inactive” in each case.
Take `COc1ccc(C23CCC(=O)C=C2N(C)CC3)cc1OC` (configuration not stated): the Potency entry in assay [1] and in assay [2] was “inactive” each time.
For `CCOc1ccc(CCNC(=O)c2cc3sccc3n2CCN(C)C)cc1OCC`, the Potency entry in assay [1] and in assay [2] was “inactive” in each case.
As to `CCOc1ccc(CCNC(=O)c2ccc(C(=O)c3ccccc3)cc2)cc1OCC`, the Potency entry in assay [1] and in assay [2] was “inactive” throughout.
Take `CC(C)=CCC[C@]1(C)C=Cc2c(O)c3c(c(CC=C(C)C)c2O1)O[C@]12C(=C[C@@H]4CC1C(C)(C)O[C@@]2(C/C=C(/C)C(=O)O)C4=O)C3=O`: the Potency entry in assay [1] and in assay [2] was “inactive” in each case.
Consider `COC(=O)CC1CC2(C(=O)c3c(O)cccc3C2(O)C(=O)OC)C(C)O1` (configuration not stated), for which the Potency entry in assay [1] and in assay [2] was “inactive” each time.
`Cc1ccccc1C(C(=O)NC1CCCCC1)N(C(=O)Cn1ccnc1C)c1cccc(F)c1` (configuration not stated): the Potency entry in assay [1] and in assay [2] was “inactive” each time.
`COC(=O)C12C(=O)C(C)(O)C(=O)C1(C)C(C)=CC1C34CCC(OC3=O)C(C)(C)C4CCC12C` (configuration not stated): the Potency entry in assay [1] and in assay [2] was “inactive” each time.
On to `CC1C/C=C/C(O)C(O)CC/C=C/c2cc(O)cc(O)c2C(=O)O1` (configuration not stated), for which the Potency entry in assay [1] and in assay [2] was “inactive” throughout.
